Nrf2 inh = Nrf2 qHTS screen for inhibitors. A549 ARE-Fluc reporter, luciferase luminescence, 18-24 h. Potency, µM (titrated, usually from 46 µM), without a hit: at the top dose activity change, negative = inhibition, hits mostly inhibitors. actives 2.1% (n = 360,000). AID 504444, 2011; also: % is scaled to controls: 0 for no effect and ±100 for the full control effect; nearly all actives have a fitted effect of over 60% in size
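A549 ARE_Fluc cells (5000/well, 5% FBS OPTI-MEM) pre-incubated 2 h, then treated with compounds 18-24 h at 37C/5% CO2 in concentration-response. CellTiter-Fluor viability read first; BugLite luciferase luminescence after 15 min at room temperature gives Nrf2 activity.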
mIDH1 inhibitor = qHTS for Inhibitors of mutant isocitrate dehydrogenase 1 (IDH1): qHTS; AID 602179, 2012; actives 0.093% (n = 390,000); IDH1-R132H enzyme, NADPH consumption, diaphorase/resazurin fluorescence; Potency, µM (series often up to 76.6 µM), without a hit: at the highest dose activity change, negative = inhibition, usual class: inhibitors; Isocitrate dehydrogenase [NADP] cytoplasmic (Homo sapiens), O75874; also: % is scaled to controls: 0 for no effect and ±100 for the full control effect; nearly all actives have a fitted effect of over 65% in size
Target sequence (O75874 whole entry R132H, stated change not applied): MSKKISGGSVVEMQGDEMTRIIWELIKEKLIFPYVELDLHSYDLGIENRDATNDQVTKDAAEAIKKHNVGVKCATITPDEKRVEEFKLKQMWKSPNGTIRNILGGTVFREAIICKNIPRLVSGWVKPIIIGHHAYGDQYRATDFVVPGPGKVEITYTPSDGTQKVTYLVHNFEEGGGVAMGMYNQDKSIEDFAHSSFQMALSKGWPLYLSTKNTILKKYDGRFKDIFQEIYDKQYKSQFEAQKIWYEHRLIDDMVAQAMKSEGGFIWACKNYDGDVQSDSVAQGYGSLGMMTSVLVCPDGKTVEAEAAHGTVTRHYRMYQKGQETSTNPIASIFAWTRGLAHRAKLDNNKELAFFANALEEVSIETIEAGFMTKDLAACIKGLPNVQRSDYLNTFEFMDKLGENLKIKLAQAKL
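IDH1-R132H (0.5 ug/mL) preincubated 30 min with compound, then NADPH (0.016 mM) and alpha-KG (2 mM) added; 80 min at RT, pH 7.5. Remaining NADPH coupled via diaphorase/resazurin to fluorescence (540/590 nm); concentration-response curves normalized to no-enzyme control.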
ELG1 DNA repair = qHTS screen for small molecules that inhibit ELG1-dependent DNA repair in human embryonic kidney (HEK293T) cells expressing luciferase-tagged ELG1 | Potency, µM (top dose mostly 46.1 µM), for inactives: at the top dose activity change, negative = inhibition, usual class: inhibitors | actives 2.3% (n = 330,000) | AID 504467, 2011 | HEK293T ELG1-luciferase reporter, luminescence, 16 h; DNA damage induced by 5-fluorouridine; also: % is scaled to controls: 0 for no effect and ±100 for the full control effect; nearly all actives have a fitted effect of over 55% in size
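5-Fluorouridine DNA damage + compound/DMSO, 2,000 cells/well, 16 h, 37 °C/5% CO2. ONE-Glo, 30 min RT, luminescence. Readout = decrease in reporter signal.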
Nrf2 ARE act = qHTS of Nrf2 Activators; Potency, µM (series often up to 46.1 µM), inactives show top-dose activation, hits mostly activators; actives 0.31% (n = 410,000); AREc32 ARE-luciferase reporter (MCF7-derived line), luminescence, 24 h; also: % of control where 0% means no effect; nearly all actives have a fitted effect of over 65% in size
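AREc32_Fluc, 1000 cells/well, OPTI-MEM + 5% FBS, o/n 37 deg C 5% CO2; 23 nL cpd by pin tool, 24 hr; Steady-Glo 30 min RT, luminescence.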
A549 tox = Nrf2 qHTS screen for inhibitors: counterscreen for cytotoxicity; A549 ARE-Fluc cells, CellTiter-Fluor viability, 18-24 h; Potency, µM (titrated, usually from 46 µM), inactives show at the top dose activity change, negative = cytotoxicity, most hits filed as inhibitors; actives 0.16% (n = 390,000); AID 504648, 2011; also: % is scaled to controls: 0 for no effect and ±100 for the full control effect
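A549 ARE_Fluc cells in 5% FBS OPTI-MEM were exposed to compounds in concentration-response for 18-24 h at 37 deg C. Viability was read by CellTiter-Fluor fluorescence (Ex 405/Em 525) after 30 min, before the luciferase read.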
Starred values were filed as active, the others as inactive; ? = inconclusive; . = no result shown. Shown are actives, neighbours in structure and some others; about 3.8% of the full set was active somewhere. Calls follow the shape of the dose curve; as a rule, active = well fitted curve in the direction sought with a large enough effect; inconclusive = small, poorly fitted or top-dose-only effect, or another doubt; inactive = no such curve, though single readings can be large; an effect the other way counts as inactive or inconclusive. Potency is read from the fitted curve at half-maximal effect.

SMILES	Nrf2 inh	mIDH1 inhibitor	ELG1 DNA repair	Nrf2 ARE act	A549 tox
Cc1noc(C)c1-c1ccc2ncnc(NCc3ccc(F)cc3)c2c1	-11%	.	.	.	3%
COc1ccc(-n2cc(CN3CCCC3)c(-c3cccc(F)c3)n2)cc1	37%	0%	7%	3%	-2%
CC1CCC/C=C/C(=O)c2c(O)cc(O)cc2CC(=O)O1 (stereo not drawn)	5.8µM*	-13%	8.2µM*	-3%	13µM*
CC(=O)N1c2ccc(S(=O)(=O)N3CCC(C(=O)N4CCCCC4)CC3)cc2CC1C (stereo not drawn)	?	-10%	-9%	-1%	-9%
COCCCNC(=O)c1ccc(-n2c(-c3ccccc3)cc3c2CCCC3)cc1	-10%	-6%	.	13µM*	2%
Cc1cc(C)c(C(=O)CC(=O)c2ccccc2Cl)c(O)c1	-23%	1%	-3%	2%	-21%
NS(=O)(=O)c1ccc(CCNC(=O)C2CC(=O)N(Cc3ccccc3Cl)C2)cc1 (stereo not drawn)	0%	15%	4%	-1%	0%
Cc1noc(C)c1-c1ccc2ncnc(NCc3cccc(C(F)(F)F)c3)c2c1	?	.	.	.	-6%
CCCn1nc([N+](=O)[O-])c(C(C#N)c2nc3ccccc3s2)c(Cl)c1=O (stereo not drawn)	?	1%	18µM*	?	13µM*
Cc1cc(O)c(CN2CCN(c3ccc(F)cc3)CC2)c2oc(=O)cc(C)c12	-4%	13%	.	4%	29%
COc1cc(/C=N\NC(=O)c2ccc(-c3ccccc3)cc2)cc(OC)c1OC(C)=O	13µM*	-9%	-26%	5%	2%
O=C(c1cnn2c(C(F)(F)F)cc(-c3ccc(Br)cc3)nc12)N1CCOCC1	0%	2%	?	-1%	0%
O=C(CCc1ccccc1)Nc1ncnc2c1C(c1ccccc1)c1c(ccc3ccccc13)O2 (stereo not drawn)	4.6µM*	.	.	.	-7%
N#Cc1ccc(Oc2nc(Nc3ccc(F)cc3)nc(N3CCCC3)n2)cc1	.	-5%	16µM*	0%	-7%
COc1ccccc1Nc1nc(-c2sc(NC(=O)c3cccc(Cl)c3)nc2C)cs1	.	.	-7%	.	.
CC(=O)Nc1ccc(-c2csc(Nc3ccc(Cl)cn3)n2)cc1	15µM*	12%	?	9%	-18%
COc1ccc(CCN(C)C(=O)c2cc(S(=O)(=O)N3CCCCC3)ccc2Cl)cc1OC	16µM*	2%	-9%	1%	-11%
CCOC(=O)c1cnc2ccccc2c1Nc1ccc(N2CCOCC2)cc1	14%	1%	.	2%	0%
CC1CCN(C(=O)c2ccc(NC3=C(Cl)C(=O)N(Cc4ccccc4)C3=O)cc2)CC1	-14%	4%	10µM*	6%	-9%
CCN(C(=O)C1CCN(S(=O)(=O)c2ccc3c(c2)CCCN3C(=O)C2CCC2)CC1)c1cccc(C)c1	.	17%	.	1%	-15%
NC(=NCCc1c[nH]c2ccccc12)NS(=O)(=O)c1ccc(F)cc1	-8%	2%	-8%	1%	12%
Cc1nc(-c2ccccc2)[nH]c(=O)c1Oc1ccc(Cl)cc1Cl	21µM*	-3%	8.2µM*	-1%	-9%
O=C(O)c1ccc(S(=O)(=O)N[C@H](Cc2ccccc2)C(=O)O)cc1	5%	.	.	.	-3%
Cc1cccc(C)c1NC(=O)c1oc2c(c1C)-c1nn(Cc3ccccc3)cc1CC2	-7%	0%	.	-1%	-7%
